From PubChem BioAssay (Tox21)
Inconclusive results are not listed. A number with no mark means an inactive call. Calls of active or inactive are those of the source. Calls come from the whole dose curve; as a rule, active = well fitted cell-killing curve with a large enough effect in the repeat runs; inconclusive = weak or mixed curves; inactive = flat fitted curve, though single readings scatter.

assay: qHTS RealTime-Glo MT Cell Viability Assay in HepG2 cells - 32 hour (AID 1224877); conditions: RealTime-Glo luminescence; series mostly up to 76.8 µM; activity change, negative = cytotoxic: at the top concentration; note: nearly all actives have a fitted effect of over 55% in size
Text: U.S. Tox21 Program National Center for Advancing Translational Sciences [NCATS] NIH Chemical Genomics Center [NCGC] U.S. Environmental Protection Agency [EPA] National Institutes of Environmental Health Sciences [NIEHS] National Toxicology Program [NTP] U.S. Food and Drug Administration [FDA] Tox21 Assay Overview: Measure of cell viability is critical in the cell-base assay. Analysis of cell viability is necessary for the characterization of cell responses to cytotoxic drugs and environmental stress. A RealTime-Glo MT Cell Viability Assay to monitor cell viability in real time of continues cell culture during 40 hours of compound treatment was used to screen Tox21 10K library compounds in HepG2 cells. The RealTime-Glo MT Cell Viability Assay is a nonlytic, homogeneous, bioluminescent method to measure cell viability in real time using a simple, plate-based method. The assay involves adding NanoLuc luciferase and a cell-permeant prosubstrate to cells in culture. Viable cells reduce the proprietary prosubstrate to generate a substrate for NanoLuc luciferase. This substrate diffuses from cells into the surrounding culture medium, where it is rapidly used by the NanoLuc Enzyme to produce a luminescent signal. The signal correlates with the number of viable cells, making the assay well suited for cytotoxicity studies.
Tox21 Assay Protocol Summary: The mixture of HepG2 cell suspension and reagents were dispensed at 600cells/6 ul/well in 1536-well tissue culture treated black solid bottom plates using a Multidrop dispenser. After the assay plates were incubated at a 37 C/5% CO2 incubator for 5 hours, 23 nL of compounds dissolved in DMSO, positive and negative controls was transferred to the assay plate by a pintool work station. The plates were incubated at 37 C for 40 hours. The luminescence intensity were measured at 0h, 8h, 16h, 24h, 32h and 40h time points using ViewLux plate reader during compound treatment.
% is set by controls: 0 for no effect and ±100 for the full control effect; potency is the fitted concentration of half-maximal effect.

Row | Structure (SMILES) | Potency | activity change, negative = cytotoxic
1 | CCOP(=O)(OCC)SCCSCC | inactive | –
2 | OCCCBr | – | -6.32%
3 | Clc1cc(C(Cl)(Cl)Cl)cnc1Cl | – | -22.5%
4 | BrCCCCBr | – | -0.0032%
5 | II | 7.76 µM (active) | –
6 | O=C(CBr)c1ccccc1 | – | -10.8%
7 | C=CC(=O)OCCCCO | – | -15.7%
8 | CC(Cl)C(C)Cl (stereo not given) | – | -3.72%
9 | COCC(C)N(C(=O)CCl)c1c(C)csc1C (stereo not given) | – | -8.31%
10 | C=CCC1([C@H](C)CCC)C(=O)NC(=O)NC1=O | – | -1.53%
11 | C=CC(=O)NCNC(=O)C=C | – | 9.23%
12 | CC(c1ccc(O)cc1)(c1ccc(O)cc1)c1ccc(O)cc1 | – | -16.3%
13 | CC(C)(OO)c1ccccc1 | – | 2.09%
14 | CC[C@H]1C[C@H]2[C@@H]3CCC4=CC(=O)CC[C@@H]4[C@H]3CC[C@]2(C)[C@H]1O | – | -14.2% [at 35.3 µM]
15 | N#CCC#N | – | -12%
16 | C=CC(=O)OC | – | -11.4%
17 | COC(C)(C)CCC[C@H](C)C/C=C/C(C)=C/C(=O)OC(C)C | – | -2.23%
18 | CN(C)c1ccc(N(C)C)cc1 | – | 6.34%
19 | Cn1cc[n+](C)c1 (tested in a mixture with another compound) | – | -2.76%
20 | ClC=C(Cl)Cl | – | 1.36%

Row | Structure (SMILES) | Potency | activity change, negative = cytotoxic
21 | CCCCC(CC)COP(=O)(Oc1ccccc1)Oc1ccccc1 (stereo not given) | – | -2.62%
22 | C=CCN1CC[C@]23c4c5ccc(O)c4O[C@H]2C(=O)CC[C@@]3(O)[C@H]1C5 | – | 1.03% [at 35.3 µM]
23 | ClCc1cccc(Cl)c1 | – | 1.87% [at 35.3 µM]
24 | NNC(=O)c1cccnc1 | – | 0.522%
25 | COP(=S)(OC)Oc1ccc([N+](=O)[O-])cc1Cl | – | -5.42%
26 | COCCOCCO | – | -10.7%
27 | C[C@H]1CNCCc2ccc(Cl)cc21 | – | 2.08% [at 35.3 µM]
28 | CCOP(=S)(OCC)Oc1nc(Cl)c(Cl)cc1Cl | inactive | –
29 | CC1CC(CC2CCC(N)C(C)C2)CCC1N (stereo not given) | – | -12.7%
30 | O=C(C(Cl)(Cl)Cl)C(Cl)(Cl)Cl | – | -1.38%
31 | COC(=O)c1cncn1C(C)c1ccccc1 (stereo not given) | – | -0.014% [at 35.3 µM]
32 | ClCCCCBr | – | 4.4%
33 | Brc1ccc(Oc2ccccc2)cc1 | inactive | –
34 | O=C=Nc1ccc(Cl)cc1 | – | -6.25%
35 | [O-][Cl+]O | – | 1.72%
36 | CCc1ccc(C(=O)NN(C(=O)c2cc(C)cc(C)c2)C(C)(C)C)cc1 | – | -19.6%
37 | c1ccc(CN2CCNCC2)cc1 | – | 0.951% [at 200 µM]
38 | Clc1cccc(SC2CCNCC2)n1 | – | 0.359% [at 35.3 µM]
39 | C=CC(C)=O | – | -0.239%
40 | CCCC(Cn1cncn1)c1ccc(Cl)cc1Cl (stereo not given) | – | -17.2%
